The results in this text go back to PubChem BioAssay AID1531 (NMMLSC, 2009).

In all, about 290,000 compounds went through this assay and about 3,300 (1.1%) were called active. The full list was thinned out, with actives kept by preference. A number with no mark means an inactive call. No stated cut-off is given here; in the data, active means binding response below about 67% or above about 130%; inconclusive means no clear call, values can overlap the other calls; inactive means in between.

For the test, the target named is Mitogen-activated protein kinase kinase kinase 2 (Homo sapiens) (UniProt Q9Y2U5). As to the kind of experiment: modulators of MEK5 binding to wildtype MEKK2, primary screen, biochemical, multiplex bead flow cytometry, Alexa488-MEK5 (AID 1531). The conditions noted are these: Alexa488-MEK5 binding to MEKK2 WT, at 10 µM, actives lie on both sides. A general note: Flow cytometry measures light scatter and fluorescence of single cells or particles in a stream.
For `CC(C)(C)c1ccccc1NC(=O)CN1C(=O)NC2(CCCC2)C1=O`, the binding response (% of control) was 100%. For the compound `COCCNC(=S)N/N=C/c1c(C)[nH]c2ccccc12`, the binding response (% of control) is 24% (active). To `COc1cccc(NC(=O)NCc2ccc(F)cc2)c1` belongs 98%; to `CC1(C)c2[nH]c3ccccc3c2C[C@H]2C(=O)N(N)CC(=O)N21`, 110%; to `CCn1c(NCCc2ccc(OC)c(OC)c2)nc2c1c(=O)n(C)c(=O)n2C`, 102%. In the case of `CC(=O)Nc1ccc(NC(=O)CS(=O)(=O)c2cn(CC(=O)N3CCCCC3)c3ccccc23)cc1` it was 99%.

For the compound `C#CCOCCOCCOCCNc1nc(N2CCN(C(=O)C([C@@H](C)CC)n3cc(C(N)COC(=O)C(F)(F)F)nn3)CC2)nc(N2CCN(C(=O)[C@H](CCCCN)n3cc(C(N)CC(C)C)nn3)CC2)n1` (some centres not stated), the binding response (% of control) was 241% (active). Turning to `CCOc1ccc(N(CC(=O)NCCOc2ccccc2OC)S(=O)(=O)c2ccccc2)cc1`, the binding response (% of control) is 104%. To `Cc1cc(C(=O)NCCCc2ccccc2)no1` belongs 99%. Regarding `Cc1ccc(NC(=S)N(CCCN2CCCC2)Cc2cccn2Cc2ccc(Cl)cc2)cc1`, the binding response (% of control) is 181% (active).

Consider `COc1cc(NC(=O)CCS(=O)(=O)c2ccc3c(c2)oc(=O)n3C)cc(OC)c1`, for which the binding response (% of control) was 100%.

Take `CCOc1ccc(CC(=O)NC2CCN(Cc3ccccc3)CC2)cc1`: the binding response (% of control) is 108%.

For `O=C(OCc1cc(Cl)ccc1OC(F)F)c1cccnc1`, the binding response (% of control) was 281% (active).

For the compound `O=C(O)c1ccccc1C(=O)Nc1ccccc1[N+](=O)[O-]`, the binding response (% of control) is 0% (active). As to `O=C(NCCN1CCOCC1)c1ccc(/C=C2\Sc3ccccc3N(Cc3ccc(F)cc3)C2=O)cc1`, the binding response (% of control) is 128%.

Regarding `Cc1ccc(C(CNC(=O)Nc2cccc(C)c2)N2CCN(C)CC2)cc1` (configuration not stated), the binding response (% of control) is 104%. With `COc1ccc(Cn2c(-c3ccc(Cl)cc3)c[n+]3ccccc23)cc1`, the binding response (% of control) was 112%. `O=C(Nc1cn(-c2ccccc2)nc1-c1ccccc1)c1ccccc1`: the binding response (% of control) was 96%. As to `O=C(NCc1ccccc1)c1onc(CSc2ccncc2)c1C(=O)NCc1ccccc1`, the binding response (% of control) is 104%. Consider `Cc1cc(C(=O)NC2CCN(Cc3ccccc3)CC2)n[nH]1`, for which the binding response (% of control) is 98%. With `COc1cccc(N(CC(=O)NC2CCCCCC2)S(=O)(=O)c2ccccc2)c1`, the binding response (% of control) is 111%.

On to `CCCCN(CCCC)CCCNC(=O)CN1C(=O)COc2ccc(S(=O)(=O)N3CCC(C)CC3)cc21`, for which the binding response (% of control) is 96%. `CCN(CC)CCN1C(=O)C2C(C(=O)Nc3ccc(Br)cc3)C3C=CC2(O3)C1C(=O)NC1CCCCC1` (configuration not stated): the binding response (% of control) is 106%. On to `CSc1ccc(S(=O)(=O)N2CCC(C(=O)NCc3ccncc3)CC2)cc1`, for which the binding response (% of control) is 105%.

Regarding `CCCCCCCCCCOC(=O)Cn1c(COc2cccc(OC)c2)[n+](C)c2ccccc21`, the binding response (% of control) is 278% (active). Take `NS(=O)(=O)c1cccc(NC(=O)CN2CCCc3ccccc32)c1`: the binding response (% of control) was 99%. In the case of `O=C(NCCc1ccccc1)C1CC1` it was 103%; in that of `C#CCOCCOCCOCCNc1nc(N2CCN(C(=O)[C@H](CCC(=O)O)n3cc(C(N)CO)nn3)CC2)nc(N2CCN(C(=O)[C@H](CCCCN)n3cc(C(N)[C@H](C)CC)nn3)CC2)n1` (some centres not stated), 97%.

Regarding `COc1cc(-c2nnc(Cn3cc(C(F)(F)F)ccc3=O)o2)cc(OC)c1OC`, the binding response (% of control) is 3% [inhibitor] (active). `CN1CCN(c2ccc(S(=O)(=O)N3CCCCC3)cc2NC(=O)Cc2ccccc2F)CC1`: the binding response (% of control) is 106%. For `CC(C)[C@H](NC(=O)N1CCn2c1nc1ccccc12)C(=O)NC1CC1`, the binding response (% of control) was 101%.

Regarding `COc1cccc(-c2cccc(NC(=O)C3CCN(C4CCC4)CC3)c2)c1`, the binding response (% of control) was 104%.

On to `O=C(O)CSc1nnc(-c2ccc3c(c2)OCO3)n1-c1ccccc1`, for which the binding response (% of control) was 102%. As for `COc1cccc(CN(C)CC(=O)Nc2ccccc2C(=O)Nc2ccccc2)c1`, the binding response (% of control) was 88%. Regarding `O=C(Nc1ccc(C(=O)N2CCOCC2)cc1)Nc1cccc(C(F)(F)F)c1`, the binding response (% of control) was 102%. Take `COc1cc(NC(=O)C2=CC(c3ccc(C)cc3)=NS(=O)(=O)N2C)cc(OC)c1OC`: the binding response (% of control) was 105%. With `c1csc(-c2nc(-c3ccncc3)no2)c1`, the binding response (% of control) was 94%.

As for `CCOC(=O)C1CCN(C(=O)COc2cccc3ccccc23)CC1`, the binding response (% of control) is 97%. As to `CC(=O)c1cc(CN2CCC(C(=O)Nc3cccc(-c4cscn4)c3)CC2)cs1`, the binding response (% of control) was 116%. As for `Cc1ccc(OCC(O)CN2CCN(CC(O)COc3ccc(C)cc3Cl)CC2)c(Cl)c1` (configuration not stated), the binding response (% of control) is 134% (active). As for `COc1cccc(CN(C)CC(O)COC(c2ccccc2)c2ccccc2C)c1` (configuration not stated), the binding response (% of control) was 150% (active).

With `CN(C)c1nc(Nc2ccc(Cl)c(Cl)c2)nc(N(C)C)n1`, the binding response (% of control) is 98%.

For `Cc1ccccc1C1CC(c2cccs2)=NN1S(C)(=O)=O` (configuration not stated), the binding response (% of control) is 16% (active).

Take `O=C1/C(=C\c2cccnc2)CN(Cc2ccccc2)C/C1=C\c1cccnc1`: the binding response (% of control) was 119%.

Turning to `CCN(CC)CCC(c1cc(OC)c(OC)c(OC)c1)c1c(OC)cc(OC)c2c(-c3ccccc3)cc(=O)oc12` (configuration not stated), the binding response (% of control) was 90%. `CCOC(=O)c1c(-c2cccc(C)c2)csc1NC(=O)c1c(-c2ccccc2)noc1C`: the binding response (% of control) was 84%. To `CC1=NN(Cc2ccccc2)C(=O)/C1=C/c1ccc(N(C)C)cc1` belongs 109%. In the case of `O=C(Cc1c(F)cccc1Cl)N1CCN(C(=O)c2ccco2)CC1` it was 99%. `C=CC1=C(C(=O)O)N2C(=O)[C@@H](NC(=O)/C(=N/OCC(=O)O)c3csc(N)n3)[C@H]2SC1`: the binding response (% of control) was 98%. In the case of `COC(=O)c1c(C)cc(O)c(C)c1O`, the binding response (% of control) is 104%. In the case of `Cc1cccc(CCNC(=O)Cn2ncc3c([nH]c4ccc(C)cc43)c2=O)c1` it was 96%; in that of `Cc1ccccc1CN1C(=O)c2ccccc2Sc2ccc(C(=O)NCCCN3CCOCC3)cc21`, 110%; in that of `COc1ccc(NC(=O)NCCN2CCN(c3ccc(C)cc3)CC2)c(Cl)c1`, 113%. Turning to `CCc1ccc(NC(=O)Cn2nnc(C(=O)NCc3ccc(OC)cc3)c2N)cc1`, the binding response (% of control) is 104%. For `CS(=O)(=O)N1CCN(C(=O)CSc2ccccc2)CC1`, the binding response (% of control) is 101%. Consider `Cc1ccc(NC(=O)C/C(N)=N/O)cc1Cl`, for which the binding response (% of control) was 100%.

Consider `Cn1cc(CCC(=O)NC2CC2)c2ccccc21`, for which the binding response (% of control) is 96%.
